In PubChem BioAssay:
Records with an inconclusive call do not appear. Calls of active or inactive are those of the source.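 Rule for the calls, unless noted: active = inhibition above 50%, about 3 SD of the validation set; inactive = the rest.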

Legend:
[1] = rapamycin-like changes in RPL19A-GFP expression – cell-based, S. cerevisiae, multiplex flow cytometry, primary screen (AID 1862; in the data active = percent of DMSO control GFP below about 86%;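 note: lower values mimic rapamycin by blocking the RPL19A rise seen in DMSO cells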); conditions: S. cerevisiae RPL19A-GFP strain, flow cytometry fluorescence, 3 h; at 10 µM; stronger effect = lower value
[2] = TOR pathway GLN3 branch reporter MEP2-GFP changes – S. cerevisiae, multiplex flow cytometry, primary screen (AID 1867;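 active = GFP response, as percent of the DMSO control, above the screen-wide mean plus 3 SD, about 139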;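 note: median GFP channel fluorescence of barcode-gated MEP2-GFP cells measured by flow cytometry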); conditions: S. cerevisiae MEP2-GFP strain, 3 h, at 10 µM, stronger effect = higher value, 100% means same as DMSO wells
[3] = TOR pathway RTG branch CIT2 reporter changes – S. cerevisiae, GFP fusion, multiplex flow cytometry, primary screen (AID 1870;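 active = percent response above a set limit, the screen-wide mean plus 3 SD, cut at about 130% in these data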;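 note: barcoded CIT2-GFP strain pooled with four other GFP strains with rapamycin as positive control; median GFP fluorescence per well over plate mean of DMSO wells so 100% = DMSO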); conditions: S. cerevisiae CIT2-GFP expression, 3 h, at 10 µM, stronger effect = higher value
[4] = TOR pathway LAP4-GFP level changes – S. cerevisiae, multiplex flow cytometry, primary screen (AID 1873;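 active = GFP signal, as percent of the solvent control, above the screen mean plus 3 SD, about 149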); conditions: S. cerevisiae LAP4-GFP expression, 3 h, at 10 µM, stronger effect = higher value
[5] = yeast AGP1-GFP level changes, GLN3 branch – cell-based, multiplex flow cytometry, S. cerevisiae, primary screen (AID 1887;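 active = GFP signal above the screen-wide mean plus 3 SD, that is over about 124.5% of the solvent control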;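 note: AGP1-GFP fusion strain of S. cerevisiae within a five-strain barcoded multiplex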); conditions: 3 h, at 10 µM, stronger effect = higher value
[6] = reduced mouse 2C T cell binding to pMHC/ICAM-1 vesicles – MLPCN validation set, flow cytometry, LFA-1/ICAM-1 modulator project, pilot screen (AID 2523;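 active = response below a set limit, under 55% cells CD8-positive and vesicle-bound, and CD8 cells' 90th-percentile brightness under 279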;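 for vesicle binding response: mean PE anti-B7-1 fluorescence of CD8+ cells relative to row control; 100% = QL9-loaded vesicles with DMSO vehicle in the same plate row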); conditions: 2C mouse CD8+ T cells, at 7 µM, stronger effect = lower value; double positive events: measured here: CD8+/vesicle+ event percentage
[7] = biological target: Integrin beta-1 (Homo sapiens) + Integrin alpha-4 (Homo sapiens) (UniProt P13612+P05556); experiment: alpha4beta1 integrin LIBS antibody binding reduction – U937 cells, HUTS-21 mAb, flow cytometry, validation set, VLA-4 allosteric modulator project, pilot screen (AID 2674); conditions: HUTS-21 LIBS mAb binding, at 6.7 µM, stronger effect = higher value, binding induced by LDV ligand;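 note: antibody binding induced by the VLA-4 ligand LDV present at three times its Kd; 0% = LDV ligand with antibody and no compound and 100% = antibody without LDV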
[8] = calorie-restriction mimetic ROS inhibitors, yeast – validation compound set, pilot screen (AID 2706;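 active = superoxide response below 65% of plate, a cut near 3 SD across the whole screen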;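 note: yeast exposed to compound for one week at 30 degrees C before staining; 100% = mean of all compound wells on the same plate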); conditions: S. cerevisiae aging, superoxide DHE fluorescence; at 10 µM, stronger effect = lower value
[9] = biological target: Beta-adrenergic receptor kinase 1 (Homo sapiens) (UniProt P25098); experiment: GRK2 binders displacing RNA aptamer, biochemical, validation, human GRK2, bead flow cytometry (AID 488806;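 active = aptamer binding inhibition above 30%, about 3 SD of noise from non-fluorescent compounds; inactive = inhibition at or below 30%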); conditions: bead-bound GRK2, FAM-aptamer displacement, at 10 µM, stronger effect = higher value
[10] = biological target: AP-2 complex subunit beta (Homo sapiens) (UniProt P63010); experiment: beta-arrestin/AP2 interaction blockers – biochemical, validation set, GST-AP2 beads, flow cytometry, pilot screen (AID 504541;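 active = inhibition above 54%, about 3 SD of non-fluorescent compounds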;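 note: AP2 carries R879A mutation and is captured from E. coli lysate; bead-bound FITC arrestin peptide fluorescence measuring arrestin peptide binding to AP2; 0% = DMSO wells and 100% = excess unlabeled arrestin peptide control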); conditions: FITC arrestin peptide, at 10 µM, stronger effect = higher value, AP2 beta2 appendage fragment, R879A mutant
[11] = cytosolic pH regulators acting via V-ATPase – S. cerevisiae, pHLuorin, HTS validation (AID 504600; in the data active = response above about 15%;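 note: plate controls were DMSO for no effect and reference compound for full effect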); conditions: V-ATPase proton transport, at 10 µM, stronger effect = higher value
[12] = test system: anti-desmoglein-3 scFv antibody binding to human DSG3; experiment: blockers of pathogenic pemphigus antibody–desmoglein-3 binding – biochemical, validation compound set, bead-based, flow cytometry, pilot screen (AID 588368;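 active = binding below the plate cutoff, the plate median minus 3 SD, with a reading above zero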;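 note: signal is the median channel fluorescence of bead-bound GFP antibody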); conditions: Protein G beads, DSG3-Fc, scFv-GFP binding, at 10 µM, stronger effect = lower value
[13] = Nile Red efflux blockade in pump-expressing yeast – validation compound set, multiplex, phenotypic, pilot screen (AID 588506;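 active = efflux inhibition above 0.42, the validation set average plus 4 SD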;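 note: Nile Red retained in cells so higher fluorescence means more efflux inhibition; 0 = negative control wells and 1 = enniatin B 25 µM full block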); conditions: S. cerevisiae pump-expressing triplex, Nile Red efflux flow cytometry; at 10 µM; stronger effect = higher value; the pumps come from Candida albicans
[14] = biological target: ATP-binding cassette sub-family B member 6 (Homo sapiens) (UniProt Q9NP58); experiment: blockers of ABCB6-driven porphyrin uptake – K562-ABCB6 cells, flow cytometry, validation set, pilot screen (AID 588550;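 active = inhibition above the screen-wide mean plus 3 SD, about 51%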;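 note: 0% = DMSO wells and 100% = benzethonium chloride 70 µM positive control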); conditions: K562-ABCB6 porphyrin accumulation, 1 h, at 10 µM, stronger effect = higher value
[15] = AML differentiation inducers, ER-HoxA9 marrow cells – cell-based, GFP/MAC1 double positive, flow cytometry, validation set, primary screen (AID 588685;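 active = differentiation response of at least 50%, scaled between solvent and reference control, from cells with both markers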;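 note: compound exposure lasts four days before antibody staining and flow analysis; 0% = DMSO wells and 100% = 5 µM fulvestrant positive control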); conditions: stronger effect = higher value, normalized: vehicle 0, fulvestrant 100

Chain of Integrin beta-1 (Homo sapiens) + Integrin alpha-4 (Homo sapiens) (P05556 whole entry, looked up): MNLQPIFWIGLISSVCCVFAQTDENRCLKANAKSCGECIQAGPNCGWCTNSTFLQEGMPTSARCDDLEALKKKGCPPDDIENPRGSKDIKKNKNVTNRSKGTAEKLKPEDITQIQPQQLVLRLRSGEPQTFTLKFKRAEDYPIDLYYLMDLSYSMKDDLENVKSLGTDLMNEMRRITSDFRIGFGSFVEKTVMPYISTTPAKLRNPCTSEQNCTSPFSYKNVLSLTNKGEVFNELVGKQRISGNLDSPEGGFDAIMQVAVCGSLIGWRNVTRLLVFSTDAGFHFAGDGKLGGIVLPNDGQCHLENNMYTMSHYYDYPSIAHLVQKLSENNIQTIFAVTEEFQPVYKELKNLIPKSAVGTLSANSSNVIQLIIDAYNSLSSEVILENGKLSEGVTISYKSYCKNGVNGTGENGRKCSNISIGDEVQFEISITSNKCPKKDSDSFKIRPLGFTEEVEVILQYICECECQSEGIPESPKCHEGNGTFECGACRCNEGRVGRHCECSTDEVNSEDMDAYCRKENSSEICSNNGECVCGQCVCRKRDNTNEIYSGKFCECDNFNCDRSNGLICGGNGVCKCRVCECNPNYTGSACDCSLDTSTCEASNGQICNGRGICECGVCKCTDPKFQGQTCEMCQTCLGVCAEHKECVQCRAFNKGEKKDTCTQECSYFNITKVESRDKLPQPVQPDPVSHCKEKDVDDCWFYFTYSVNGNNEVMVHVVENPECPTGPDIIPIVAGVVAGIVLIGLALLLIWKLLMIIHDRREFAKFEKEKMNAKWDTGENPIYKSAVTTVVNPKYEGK
Chain of Integrin beta-1 (Homo sapiens) + Integrin alpha-4 (Homo sapiens) (P13612 whole entry, looked up): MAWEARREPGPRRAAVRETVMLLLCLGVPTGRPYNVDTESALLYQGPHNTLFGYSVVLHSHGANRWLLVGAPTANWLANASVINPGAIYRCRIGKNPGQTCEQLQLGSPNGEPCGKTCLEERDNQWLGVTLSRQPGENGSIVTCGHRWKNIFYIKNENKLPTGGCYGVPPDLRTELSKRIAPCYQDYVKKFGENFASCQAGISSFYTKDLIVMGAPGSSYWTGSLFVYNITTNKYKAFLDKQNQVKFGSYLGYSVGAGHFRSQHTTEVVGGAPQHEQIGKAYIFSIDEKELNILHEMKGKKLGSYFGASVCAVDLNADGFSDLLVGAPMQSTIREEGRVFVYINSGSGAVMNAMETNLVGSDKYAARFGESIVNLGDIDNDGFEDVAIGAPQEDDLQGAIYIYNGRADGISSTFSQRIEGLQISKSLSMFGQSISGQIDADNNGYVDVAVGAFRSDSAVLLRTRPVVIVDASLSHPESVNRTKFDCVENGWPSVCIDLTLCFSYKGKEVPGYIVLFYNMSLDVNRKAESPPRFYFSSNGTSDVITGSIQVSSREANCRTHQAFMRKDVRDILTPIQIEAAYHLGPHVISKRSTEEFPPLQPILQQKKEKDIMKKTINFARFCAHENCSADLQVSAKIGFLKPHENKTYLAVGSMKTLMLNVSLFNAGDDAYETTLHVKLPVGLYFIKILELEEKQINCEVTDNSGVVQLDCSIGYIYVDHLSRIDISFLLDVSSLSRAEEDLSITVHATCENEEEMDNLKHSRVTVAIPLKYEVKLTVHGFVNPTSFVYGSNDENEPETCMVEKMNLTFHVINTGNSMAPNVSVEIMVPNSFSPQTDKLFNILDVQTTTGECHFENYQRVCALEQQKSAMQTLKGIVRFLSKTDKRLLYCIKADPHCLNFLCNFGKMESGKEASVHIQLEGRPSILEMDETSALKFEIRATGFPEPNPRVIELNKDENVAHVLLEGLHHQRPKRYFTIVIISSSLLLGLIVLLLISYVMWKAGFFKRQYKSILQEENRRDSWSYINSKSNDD
Chain of Beta-adrenergic receptor kinase 1 (Homo sapiens) (P25098 whole entry, looked up): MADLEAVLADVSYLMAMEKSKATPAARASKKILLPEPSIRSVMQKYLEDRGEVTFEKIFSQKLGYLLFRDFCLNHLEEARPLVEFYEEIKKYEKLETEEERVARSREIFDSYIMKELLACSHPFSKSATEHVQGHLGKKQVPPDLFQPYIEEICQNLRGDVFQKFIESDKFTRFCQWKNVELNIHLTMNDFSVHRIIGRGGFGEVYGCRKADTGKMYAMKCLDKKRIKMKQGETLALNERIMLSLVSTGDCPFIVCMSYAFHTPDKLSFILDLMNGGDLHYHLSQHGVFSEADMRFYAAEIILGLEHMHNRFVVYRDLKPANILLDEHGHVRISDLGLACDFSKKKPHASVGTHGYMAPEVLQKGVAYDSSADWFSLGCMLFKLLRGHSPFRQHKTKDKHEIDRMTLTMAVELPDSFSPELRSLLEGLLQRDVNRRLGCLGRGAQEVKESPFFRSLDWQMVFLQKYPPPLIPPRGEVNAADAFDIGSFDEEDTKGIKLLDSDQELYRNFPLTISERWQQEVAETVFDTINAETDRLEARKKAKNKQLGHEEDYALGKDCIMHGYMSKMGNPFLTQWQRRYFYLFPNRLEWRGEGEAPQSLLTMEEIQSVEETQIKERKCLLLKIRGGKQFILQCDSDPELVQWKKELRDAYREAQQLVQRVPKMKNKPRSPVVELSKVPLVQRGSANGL
Chain of ATP-binding cassette sub-family B member 6 (Homo sapiens) (Q9NP58 whole entry, looked up): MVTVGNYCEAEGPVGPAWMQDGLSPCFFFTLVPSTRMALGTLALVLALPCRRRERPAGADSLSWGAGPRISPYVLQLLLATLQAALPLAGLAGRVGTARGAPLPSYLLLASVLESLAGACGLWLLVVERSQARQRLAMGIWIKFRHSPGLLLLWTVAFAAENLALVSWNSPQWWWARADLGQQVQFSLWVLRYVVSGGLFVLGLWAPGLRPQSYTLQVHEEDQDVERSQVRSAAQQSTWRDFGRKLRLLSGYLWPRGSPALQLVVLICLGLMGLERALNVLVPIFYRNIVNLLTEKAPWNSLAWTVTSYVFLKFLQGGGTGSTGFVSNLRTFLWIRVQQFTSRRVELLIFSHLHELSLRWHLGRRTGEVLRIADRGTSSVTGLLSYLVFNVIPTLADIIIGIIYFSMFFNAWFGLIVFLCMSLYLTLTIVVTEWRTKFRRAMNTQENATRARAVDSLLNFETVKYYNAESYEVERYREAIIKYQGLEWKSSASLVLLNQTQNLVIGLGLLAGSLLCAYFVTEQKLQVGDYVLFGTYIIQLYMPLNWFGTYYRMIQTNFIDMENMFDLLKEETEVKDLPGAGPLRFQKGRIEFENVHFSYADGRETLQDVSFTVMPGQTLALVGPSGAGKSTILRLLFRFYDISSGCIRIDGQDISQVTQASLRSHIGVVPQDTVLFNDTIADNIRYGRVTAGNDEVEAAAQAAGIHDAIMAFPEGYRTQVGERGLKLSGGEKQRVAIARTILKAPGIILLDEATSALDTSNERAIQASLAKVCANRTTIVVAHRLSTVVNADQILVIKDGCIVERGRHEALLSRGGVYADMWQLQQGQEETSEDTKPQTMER
Chain of AP-2 complex subunit beta (Homo sapiens) (P63010 whole entry, looked up, the tested form may be a part, one chain of several): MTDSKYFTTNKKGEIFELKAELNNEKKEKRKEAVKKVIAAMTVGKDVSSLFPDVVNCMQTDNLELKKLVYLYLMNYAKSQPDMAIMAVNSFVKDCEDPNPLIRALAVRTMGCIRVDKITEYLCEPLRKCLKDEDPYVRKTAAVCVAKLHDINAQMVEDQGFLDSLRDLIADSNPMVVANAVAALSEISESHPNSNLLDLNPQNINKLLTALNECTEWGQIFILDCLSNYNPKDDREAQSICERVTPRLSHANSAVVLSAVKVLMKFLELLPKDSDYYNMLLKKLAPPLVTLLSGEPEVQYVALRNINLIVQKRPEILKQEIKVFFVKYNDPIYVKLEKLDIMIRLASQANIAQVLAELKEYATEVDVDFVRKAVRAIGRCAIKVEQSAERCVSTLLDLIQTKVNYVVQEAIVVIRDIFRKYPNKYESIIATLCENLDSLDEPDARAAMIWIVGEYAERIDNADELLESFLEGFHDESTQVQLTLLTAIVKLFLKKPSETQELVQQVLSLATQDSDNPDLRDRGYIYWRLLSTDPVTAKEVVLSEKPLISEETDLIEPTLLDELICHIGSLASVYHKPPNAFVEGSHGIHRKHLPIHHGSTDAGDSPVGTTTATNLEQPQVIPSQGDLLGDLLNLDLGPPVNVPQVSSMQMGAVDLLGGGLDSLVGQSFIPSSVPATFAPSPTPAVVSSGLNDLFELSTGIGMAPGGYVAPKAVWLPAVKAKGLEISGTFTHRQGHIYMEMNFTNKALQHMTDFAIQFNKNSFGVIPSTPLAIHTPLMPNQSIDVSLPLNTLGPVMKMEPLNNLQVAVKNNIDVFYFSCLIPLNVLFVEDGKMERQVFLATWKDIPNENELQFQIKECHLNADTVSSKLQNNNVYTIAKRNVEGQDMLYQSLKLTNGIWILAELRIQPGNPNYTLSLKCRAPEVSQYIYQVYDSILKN

Row | Structure (SMILES) | percent of DMSO control GFP [1] | GFP response vs DMSO [2] | percent response of DMSO control [3] | GFP response vs DMSO [4] | GFP response, % of DMSO [5] | double positive events [6] [%] | vesicle binding response [6] | inhibition [7] | superoxide response (% of plate) [8] | aptamer binding inhibition [9] | inhibition [10] | response [11] | binding (% of control) [12] | efflux inhibition (fraction of control) [13] | inhibition [14] | differentiation response [15]
1 | O=C(O)c1cc(-c2ccc3c(c2)OCO3)nc2ccc(Br)cc12 | 100% (inactive) | 97.9% (inactive) | 82.2% (inactive) | 127% (inactive) | 88.9% (inactive) | 67 | 182% (inactive) | -7.7% (inactive) | 108% (inactive) | -3% (inactive) | 12% (inactive) | -4.89% (inactive) | 105% (inactive) | 0.18 (inactive) | 8% (inactive) | 41.8% (inactive)
2 | COc1c(C)cc(C(=O)C2CCCN(Cc3ccc(Oc4ncccn4)cc3)C2)cc1C (stereo not given) | 99.5% (inactive) | 107% (inactive) | 112% (inactive) | 103% (inactive) | 103% (inactive) | 56.4 | 202% (inactive) | -4.9% (inactive) | 99.2% (inactive) | 0% (inactive) | 4.02% (inactive) | 0.79% (inactive) | 101% (inactive) | -0.01 (inactive) | 5% (inactive) | -30.9% (inactive)
3 | CCOC(=O)NN1C(=O)c2ccccc2NC1c1ccc(OC)c(OC)c1 (stereo not given) | 95.1% (inactive) | 103% (inactive) | 95.9% (inactive) | 103% (inactive) | 99.6% (inactive) | 64.4 | 121% (inactive) | 7.22% (inactive) | 99.5% (inactive) | 2% (inactive) | -4.55% (inactive) | -6.37% (inactive) | 102% (inactive) | -0.05 (inactive) | 14% (inactive) | 46.6% (inactive)
4 | Cn1nc(-c2ccccn2)nc2c(=O)n(C)c(=O)nc1-2 | 103% (inactive) | 98.9% (inactive) | 110% (inactive) | 105% (inactive) | 105% (inactive) | 59.4 | 165% (inactive) | -40.4% (inactive) | 107% (inactive) | 61% (active) | 17.4% (inactive) | -11.7% (inactive) | 94.9% (inactive) | -0.12 (inactive) | -1% (inactive) | -22.8% (inactive)
5 | CCOC(=O)c1oc2cc(OCC(N)=O)ccc2c(=O)c1-c1ccc(OC)c(OC)c1 | 109% (inactive) | 97.9% (inactive) | 107% (inactive) | 94.3% (inactive) | 101% (inactive) | 62.1 | 207% (inactive) | 24.9% (inactive) | 90.1% (inactive) | 1% (inactive) | 2.96% (inactive) | -0.67% (inactive) | 100% (inactive) | -0.01 (inactive) | 8% (inactive) | -18% (inactive)
6 | CN(C)c1nc(N(C)C)nc(N(C)C)n1 | 94.6% (inactive) | 103% (inactive) | 97.9% (inactive) | 97.4% (inactive) | 94.2% (inactive) | 63 | 181% (inactive) | 5.36% (inactive) | 95.5% (inactive) | 0% (inactive) | 47.8% (inactive) | -8.12% (inactive) | 99.3% (inactive) | 0.78 (active) | 9% (inactive) | 14.3% (inactive)
7 | CO[C@@H]1O[C@@H]2COC(c3ccccc3)O[C@@H]2[C@@H](OC)[C@@H]1O (stereo not given in full) | 103% (inactive) | 104% (inactive) | 106% (inactive) | 96.4% (inactive) | 99.6% (inactive) | 56 | 166% (inactive) | 5.36% (inactive) | 117% (inactive) | 5% (inactive) | 15.1% (inactive) | 4.1% (inactive) | 102% (inactive) | 0.1 (inactive) | 4% (inactive) | -9.89% (inactive)
8 | CC(=O)O[C@H]1C(=O)[C@@]2(C)[C@H]([C@H](OC(=O)c3ccccc3)[C@]3(O)C[C@H](OC(=O)[C@H](O)C(NC(=O)c4ccccc4)c4ccccc4)C(C)=C1C3(C)C)[C@]1(OC(C)=O)CO[C@@H]1C[C@@H]2O (stereo not given in full) | 106% (inactive) | 99.9% (inactive) | 103% (inactive) | 90.3% (inactive) | 97.3% (inactive) | 55.6 | 162% (inactive) | 5.36% (inactive) | 99% (inactive) | 3% (inactive) | 2.22% (inactive) | -2.34% (inactive) | 94.6% (inactive) | 0.63 (active) | 7% (inactive) | 9.49% (inactive)
9 | CC(=O)OCC(=O)[C@@]12OC3(CCCC3)O[C@@H]1C[C@H]1[C@@H]3CCC4=CC(=O)C=C[C@]4(C)[C@@]3(F)[C@@H](O)C[C@@]12C | 98.5% (inactive) | 96.9% (inactive) | 99.8% (inactive) | 106% (inactive) | 101% (inactive) | 61.4 | 173% (inactive) | -12.4% (inactive) | 97% (inactive) | 2% (inactive) | 26.6% (inactive) | -4.26% (inactive) | 96.4% (inactive) | 0.9 (active) | 6% (inactive) | -3.43% (inactive)
10 | COc1ccc2oc(=O)c(C(=O)N3CCN(c4ccccc4)CC3)cc2c1 | 97.8% (inactive) | 93.8% (inactive) | 101% (inactive) | 89.3% (inactive) | 90.3% (inactive) | 52.5 | 130% (inactive) | 12.8% (inactive) | 110% (inactive) | 2% (inactive) | 10.5% (inactive) | -1.57% (inactive) | 101% (inactive) | -0.54 (inactive) | 10% (inactive) | 25.6% (inactive)
